Experimental data published in PubChem BioAssay.
Calls of active or inactive are those of the source.

Test: E. coli acrAB mutant growth effects, primary screen, E. coli filamentation inducers, strain DRC39, OD650, 48 h (AID 1179);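 note: screen aims at cell division blockers that make cells filament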
Conditions: E. coli DRC39 delta-acrAB growth, higher = more signal, called active from +8 up or from −8 down

z-score, inactive:
CCCNC(=O)[C@@]1(Sc2ccc(C)cc2)CC(=O)N(Cc2ccccc2Cl)[C@@H]1c1ccc(CO)cc1I 1.01, C=CCN1Cc2ccccc2[C@H]2OC(c3ccc(OCCCO)cc3)=N[C@@]2(CCS(=O)(=O)c2ccccc2)C1=O -0.342, [N-]=[N+]=Nc1ccccc1C[C@]1(C(=O)N2CCOCC2)N=C(c2ccc(OCCCO)cc2)O[C@H]1c1ccccc1N=[N+]=[N-] 2.48, C[C@]1(C(=O)O)c2ccccc2C(=O)N(Cc2cc(F)cc(C(F)(F)F)c2)[C@H]1c1ccc(CO)cc1 -0.808, CC(C)c1nc2cc(Br)ccc2c(=O)o1 1.24, CN(C)CCCC[C@@H]1NC(=O)[C@H]2C[C@@H](C(=O)O)[C@@H](c3ccc(O)cc3)N2C1=O -0.454, CN1C(=O)C2C(C3CC3)C=C3CN(Cc4cccc(Cl)c4)[C@@H]([C@@H](O)Cc4ccccc4)C3C2C1=O (stereo partly specified) 0.588, C=CCC(OC(C)=O)[C@@H]1[C@@H](N(Cc2ccc(-c3cccc(C(F)(F)F)c3)o2)C(=O)c2ccc(-c3ccccc3)cc2)c2cc(OCCCO)ccc2N1C(=O)c1ccc2ccccc2c1 (stereo partly specified) 0.412, CCCCC(O)C1C=CC2C(=O)N(c3ccccc3)C(=O)C2N1Nc1ccc(C#N)cc1 (stereo unspecified) -0.465, NC(=O)N1C(=O)C2C(C1=O)C1C=C(CCCO)C2C(c2ccc(CN3CCCC3)cc2)N1Cc1sc2ccccc2c1Cl (stereo unspecified) -0.693, CC(C)=CCCC(C)=CC(O)C1C=CC2C(=O)NC(=O)C2N1Nc1ccccn1 (stereo unspecified) 0.528
